Consider 64 molecules from PubChem BioAssay AID651744 (Broad Institute, 2012).

In general, inhibition refers to the drop in the measured response relative to a control, in per cent.

About 3,100 (55%) of roughly 5,600 compounds were called active. Roughly 3% stayed inconclusive and do not appear here.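 How the source made its calls: active means mean loss of cell viability signal at or above a set limit, and enough replicates individually reaching it; inconclusive means meets only the mean limit or only the replicate share; inactive means meets neither condition.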 The set was probably picked from earlier hits. These entries were drawn from the full list.

A short description of the experiment: NIH/3T3 fibroblast cytotoxicity, confirmation, cytotoxicity control, cell-based, cherry-pick, single point, set 2 (AID 651744).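 Further: 0% = median of neutral control wells and 100% = median of positive control wells.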 Conditions: NIH/3T3 viability, CellTiter-Glo ATP luminescence, 90 h; at 24.9 µM; hits give high values.
Take `CC(C)C#Cc1ccc([C@H]2[C@H](CO)N3CCCCN(C(=O)NC(C)C)C[C@@H]23)cc1`: the inhibition was 50% (active).
In the case of `Cc1cc(C(=O)Nc2cccc3c2O[C@@H](CN(C)Cc2ccc(C(=O)Nc4ccccc4N)cc2)[C@H](C)CN([C@@H](C)CO)C3=O)n(C)n1`, the inhibition was 10.2% (inactive).
For `C[C@@H]1CN([C@@H](C)CO)C(=O)c2cc(C#CC3CCCCC3)cnc2O[C@H]1CN(C)S(=O)(=O)c1ccccc1`, the inhibition was 106% (active).
Regarding `C[C@@H]1CN([C@H](C)CO)C(=O)c2cc(C#CC3CCCCC3)cnc2O[C@@H]1CN(C)C(=O)NC1CCCC1`, the inhibition is 75.6% (active).
In the case of `C[C@@H]1CN([C@H](C)CO)C(=O)c2cc(NC(=O)Nc3ccc(F)cc3)ccc2O[C@@H](C)CCCCO[C@H]1CN(C)Cc1ccc(Cl)c(Cl)c1`, the inhibition was 81.1% (active).
For `C[C@H](CO)N1C[C@H](C)[C@H](CN(C)C(=O)Nc2ccc(C(F)(F)F)cc2)OCCCC[C@H](C)Oc2ccc(NC(=O)C3CCCCC3)cc2C1=O`, the inhibition is -9.18% (inactive).
Consider `C[C@H](CO)N1C[C@H](C)[C@@H](CN(C)C(=O)C2CCCCC2)Oc2cc(-c3ccccc3)ccc2S1(=O)=O`, for which the inhibition is 33.8% (active).
With `C[C@@H]1CN([C@@H](C)CO)C(=O)c2cc(NC(=O)Nc3ccc4c(c3)OCO4)ccc2O[C@@H]1CN(C)Cc1ccc(Oc2ccccc2)cc1` the figure was 103% (active); with `CC(C)CC#Cc1ccc2c(c1)O[C@H](CN(C)C(=O)C1CC1)[C@@H](C)CN([C@@H](C)CO)S2(=O)=O`, 34.8% (active).
With `C[C@@H]1CCCCO[C@@H](CN(C)Cc2ccc3c(c2)OCO3)[C@@H](C)CN([C@@H](C)CO)C(=O)c2cc(NC(=O)Nc3ccccc3)ccc2O1` the figure was 16% (inactive).
Turning to `O=C(Cc1ccccc1)N1CC[C@H]2[C@H](CO)Nc3ccc(-c4ccccc4F)cc3[C@H]21`, the inhibition is 48.1% (active).
With `C[C@@H]1CN([C@@H](C)CO)C(=O)c2cc(NC(=O)Cc3ccccc3)ccc2O[C@@H]1CN(C)Cc1ccc(Oc2ccccc2)cc1` the figure was 104% (active).
With `O=C(Nc1ccc(-c2ccccc2)cc1)[C@H]1[C@H](CO)[C@H]2Cn3c(cccc3=O)[C@H]2N1CC1CC1`, the inhibition is 59.4% (active).
Turning to `Cc1cccc(-c2ccc([C@@H]3[C@H](CO)N4CCCCN(C(=O)c5ccc6c(c5)OCO6)C[C@@H]34)cc2)c1`, the inhibition was 105% (active).
Then `CCc1cnc(N2[C@H](C#N)[C@H](c3ccc(C4=CCCC4)cc3)[C@@H]2CO)s1`, with 7.03% (inactive); and `COc1ccc(C#Cc2ccc([C@@H]3[C@@H](CO)N4CCCCN(C(=O)c5ccncc5)C[C@@H]34)cc2)cc1`, with 97.5% (active); and `CC(C)(C)[S@@](=O)N1Cc2cc(C(=O)NCc3ccc4c(c3)OCO4)nc(-c3cccc(-c4ccccc4)c3)c2[C@H]1CCO`, with 49% (active).
Turning to `Cc1ccc(S(=O)(=O)N(C)C[C@@H]2Oc3ncc(-c4cc5ccccc5o4)cc3C(=O)N([C@H](C)CO)C[C@@H]2C)cc1`, the inhibition is 14.8% (inactive).
With `C[C@@H]1CN([C@@H](C)CO)C(=O)c2cc(NC(=O)Nc3cccc4ccccc34)ccc2O[C@@H](C)CCCCO[C@H]1CN(C)Cc1ccccc1` the figure was 104% (active); with `O=S(=O)(c1ccccc1)N1CC[C@@H]2[C@@H](CO)Nc3ccc(-c4ccccc4F)cc3[C@@H]21`, 23.8% (inactive); with `O=C(C1CC1)N1CCCCN2[C@H](CO)[C@H](c3ccc(-c4cccc(F)c4)cc3)[C@H]2C1`, 56.9% (active).
For `C[C@@H]1CN([C@H](C)CO)C(=O)c2cc(NC(=O)Nc3ccc(F)cc3)ccc2O[C@@H](C)CCCCO[C@@H]1CN(C)CC1CCCCC1`, the inhibition is 102% (active).
As for `O=C(CN1CCOCC1)N1CCCCN2[C@H](CO)[C@H](c3ccc(-c4ccccc4)cc3)[C@@H]2C1`, the inhibition was 16.2% (inactive).
As for `O=C(NCc1ccccn1)[C@@H]1[C@@H](CO)[C@@H]2Cn3c(ccc(/C=C/c4ccccc4)c3=O)[C@H]1N2CC1CC1`, the inhibition was 47.4% (active).
With `C[C@@H]1CCCCO[C@H](CN(C)C(=O)CCC(F)(F)F)[C@H](C)CN([C@H](C)CO)C(=O)c2cc(NS(C)(=O)=O)ccc2O1` the figure was 4.09% (inactive); with `C[C@H](CO)N1C[C@H](C)[C@@H](CN(C)C(=O)Nc2ccnc(N3CCOCC3)c2)OCc2ccccc2-c2ccccc2C1=O`, 17.3% (inactive).
Take `COc1cccc(C#Cc2ccc([C@@H]3[C@H](C#N)N[C@H]3CO)cc2)c1`: the inhibition is 61.1% (active).
In the case of `C[C@@H]1CCCCO[C@H](CN(C)C(=O)Nc2cccc3ccccc23)[C@H](C)CN([C@H](C)CO)C(=O)c2cc(NS(=O)(=O)c3cccs3)ccc2O1`, the inhibition was 2.06% (inactive).
`CN(C)C(=O)c1ccc(-c2ccc3c(c2)[C@H]2[C@H](CCN2C(=O)c2ccc4c(c2)OCO4)[C@H](CO)N3)cc1`: the inhibition is -8.51% (inactive).
Consider `C[C@@H]1CCCCO[C@@H](CN(C)C(=O)Nc2ccc(F)cc2)[C@H](C)CN([C@H](C)CO)C(=O)c2cc(NC(=O)Nc3cccc4ccccc34)ccc2O1`, for which the inhibition is -7.66% (inactive).
With `C[C@H](CO)N1C[C@H](C)[C@H](CN(C)Cc2ccc(-c3ccccc3)cc2)Oc2ccc(NC(=O)Nc3ccc(F)cc3)cc2CC1=O`, the inhibition was 103% (active).
`C[C@@H]1CN([C@@H](C)CO)C(=O)c2cc(NC(=O)C3CCCCC3)ccc2O[C@@H](C)CCCCO[C@H]1CN(C)Cc1ccncc1`: the inhibition was -15.9% (inactive).
`CNC[C@H]1OCCCC[C@H](C)Oc2ccc(NC(=O)Nc3c(C)noc3C)cc2C(=O)N([C@H](C)CO)C[C@H]1C`: the inhibition is 11.5% (inactive).
With `C[C@@H]1CCCCO[C@H](CN(C)Cc2ccccc2)[C@@H](C)CN([C@@H](C)CO)C(=O)c2cc(NC(=O)Nc3ccc(F)cc3)ccc2O1`, the inhibition is 103% (active).
For `COc1cccc(S(=O)(=O)N2CCCCN3[C@H](CO)[C@H](c4ccc(-c5ccncc5)cc4)[C@H]3C2)c1`, the inhibition was 36.2% (active).
In the case of `C[C@H](CO)N1C[C@H](C)[C@@H](CN(C)S(=O)(=O)c2ccccc2)Oc2ncc(C#Cc3ccccc3F)cc2C1=O`, the inhibition is 69.9% (active).
Take `O=S(=O)(c1ccc(F)cc1)N1CCCCN2[C@H](C1)[C@H](c1ccc(C3=CCCCC3)cc1)[C@@H]2CO`: the inhibition is 105% (active).
Consider `COc1ccc(S(=O)(=O)Nc2ccc3c(c2)C(=O)N([C@@H](C)CO)C[C@H](C)[C@@H](CN(C)Cc2ccc(C(F)(F)F)cc2)O3)cc1`, for which the inhibition is 5.53% (inactive).
With `O=C(C[C@@H]1C[C@H]2c3cc(NC(=O)C4CCC4)ccc3O[C@H]2[C@@H](CO)O1)NCc1ccc2c(c1)OCO2`, the inhibition is -13.1% (inactive).
As to `C[C@@H]1CN([C@H](C)CO)S(=O)(=O)c2ccc(C3=CCCC3)cc2O[C@H]1CN(C)Cc1ccccc1F`, the inhibition is 106% (active).
Regarding `O=C(c1ccccc1F)N1C[C@H]2[C@@H](c3ccccc31)[C@@H](CO)N2C(=O)c1ccc(F)cc1`, the inhibition was 9.61% (inactive).
Take `C[C@H](CO)N1C[C@H](C)[C@@H](CN(C)Cc2ccc(C(F)(F)F)cc2)OCCCC[C@H](C)Oc2ccc(NC(=O)C3CCCCC3)cc2C1=O`: the inhibition is 22.4% (inactive).
Then `COCC(=O)N(C)C[C@@H]1Oc2ncc(C#Cc3ccccc3OC)cc2C(=O)N([C@@H](C)CO)C[C@H]1C`, with 34.8% (active); and `COc1ccc(CCN(C)C(=O)C2CCCN(Cc3ccc(OC)c(OC)c3)C2)cc1OC` (centres undefined), with 2.44% (inactive).
Regarding `COCCNC[C@@H]1[C@H](c2ccccc2)[C@H](CO)N1c1nc(C)c(C)s1`, the inhibition is 5.9% (inactive).
With `CC(C)NC(=O)N(C)C[C@H]1OCc2cn(nn2)CCCC(=O)N([C@@H](C)CO)C[C@H]1C` the figure was -9.15% (inactive).
Then `OC[C@@H]1Nc2ccc(-c3cccc(F)c3)cc2[C@H]2[C@@H]1CCN2Cc1ccncc1`, with 43.3% (active); and `COc1cccc(S(=O)(=O)N2CCCCN3[C@H](CO)[C@H](c4ccc(C#CC5CC5)cc4)[C@H]3C2)c1`, with 104% (active); and `Cc1ccccc1-c1ccc([C@H]2[C@H]3CN(S(=O)(=O)c4ccc(F)cc4)CCCCN3[C@H]2CO)cc1`, with 103% (active).
Then `C[C@@H]1CN([C@H](C)CO)S(=O)(=O)c2ccc(C#CCC3CCCC3)cc2O[C@H]1CN(C)C(=O)CC1CC1`, with 103% (active); and `O=C(Nc1ccc2c(c1)[C@@H]1C[C@H](CC(=O)N3CCOCC3)O[C@@H](CO)[C@@H]1O2)c1ccc2c(c1)OCO2`, with 4.7% (inactive); and `CCC(=O)N(C)C[C@@H]1Oc2cc(C#CCN(C)C)ccc2S(=O)(=O)N([C@H](C)CO)C[C@H]1C`, with 5.45% (inactive).
With `C[C@H](CO)N1C[C@H](C)[C@H](CN(C)Cc2ccc(C(F)(F)F)cc2)Oc2ccc(NS(=O)(=O)c3ccc(Cl)cc3)cc2C1=O`, the inhibition is 101% (active).
On to `N#C[C@@H]1[C@H](c2ccc(C#Cc3cccc(F)c3)cc2)[C@@H](CO)N1C(=O)C1CCCC1`, for which the inhibition was 105% (active).
Then `C[C@@H]1CCCCO[C@H](CN(C)S(=O)(=O)c2cccs2)[C@H](C)CN([C@H](C)CO)C(=O)c2cc(NS(=O)(=O)c3ccc(F)cc3)ccc2O1`, with -27.9% (inactive); and `OC[C@@H]1[C@H](c2ccc(C#CC3CC3)cc2)[C@@H]2CN(CCC(F)(F)F)CCCCN12`, with 102% (active).
Take `C[C@H](CO)N1C[C@H](C)[C@@H](CN(C)S(=O)(=O)c2cccc(F)c2)OCc2ccccc2-c2c(n(C)c3ccccc23)C1=O`: the inhibition was 4.71% (inactive).
In the case of `CC(C)(O)C#Cc1ccc([C@@H]2[C@H](CO)N3CCCCN(C(=O)c4cccc(F)c4)C[C@@H]23)cc1`, the inhibition is 1.66% (inactive).
On to `N#C[C@H]1[C@@H](c2ccc(C3=CCCCC3)cc2)[C@@H](CO)N1C(=O)NC1CCCCC1`, for which the inhibition is 60.1% (active).
Then `C[C@@H]1CN([C@H](C)CO)C(=O)c2cccc(NC(=O)c3cnccn3)c2O[C@@H]1CN(C)Cc1ccc(C(=O)Nc2ccccc2N)cc1`, with 68.5% (active).
As to `C[C@@H]1CN([C@@H](C)CO)C(=O)CCCn2cc(nn2)CO[C@@H]1CN(C)S(=O)(=O)c1ccccc1F`, the inhibition was -3.5% (inactive).
As to `Cc1ccc(-c2ccc3c(c2)O[C@H](CN(C)C)[C@@H](C)CN([C@H](C)CO)S3(=O)=O)cc1`, the inhibition is 25.3% (active).
In the case of `CCN(C[C@H]1[C@H](c2ccccc2)[C@H](CO)N1C(=O)C1CC1)C(=O)NC1CCCC1`, the inhibition was 4.07% (inactive).
Consider `C/C=C/c1ccc([C@H]2[C@@H](CNC(C)C)N(c3nc(CC)cs3)[C@H]2CO)cc1`, for which the inhibition is 103% (active).
